Source: the supplement of paper PMC12645437, “Orthogonal IMiD-Degron Pairs Induce Selective Protein Degradation in Cells” (ACS Chemical Biology, 2025)
Over roughly 8,300 sequences, “log2 fold change of degron read counts, EGFP-low vs EGFP+ sorted cells (limma voom), compound-induced degradation” has its median near -1.1; the highest 2% begin near 3.2. This excerpt belongs to a sample that is enriched for the highest values.

T1: CRBN, Q96SW2
T1 chain: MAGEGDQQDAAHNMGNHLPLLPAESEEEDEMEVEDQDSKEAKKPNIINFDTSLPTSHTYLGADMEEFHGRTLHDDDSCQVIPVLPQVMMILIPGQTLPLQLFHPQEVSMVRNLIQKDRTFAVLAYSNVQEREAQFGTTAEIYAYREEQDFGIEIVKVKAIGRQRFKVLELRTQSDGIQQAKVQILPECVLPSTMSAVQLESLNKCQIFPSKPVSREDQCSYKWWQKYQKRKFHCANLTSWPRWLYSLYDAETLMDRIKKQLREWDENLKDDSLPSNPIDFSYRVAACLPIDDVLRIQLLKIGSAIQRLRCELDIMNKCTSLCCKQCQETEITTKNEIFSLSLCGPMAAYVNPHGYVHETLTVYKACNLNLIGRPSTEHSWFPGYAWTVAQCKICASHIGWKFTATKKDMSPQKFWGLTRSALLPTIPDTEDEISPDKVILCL

B1: 46F_47C_49D_50Q_52G_53A_54Q_55F_67L_, Q9UKT9 (peptide)
chain: FCCDQCGAQFTQKGNLLRHIKL
B2: 46F_47W_49N_50Q_52G_53R_54S_55F_67L_, Q9UKT9 (peptide)
chain: FWCNQCGRSFTQKGNLLRHIKL
B3: 46L_47V_49E_50I_52G_53F_54D_55C_67L_, Q9UKT9 (peptide)
chain: LVCEICGFDCTQKGNLLRHIKL
B4: 46F_47D_49N_50Q_52G_53A_54F_55F_67L_, Q9UKT9 (peptide)
chain: FDCNQCGAFFTQKGNLLRHIKL
B5: 46F_47R_49D_50V_52G_53A_54L_55F_67L_, Q9UKT9 (peptide)
chain: FRCDVCGALFTQKGNLLRHIKL
B6: 46L_47N_49P_50I_52G_53F_54D_55C_67L_, Q9UKT9 (peptide)
chain: LNCPICGFDCTQKGNLLRHIKL
B7: 46F_47R_49E_50Q_52G_53A_54S_55F_67L_, Q9UKT9 (peptide)
chain: FRCEQCGASFTQKGNLLRHIKL
B8: 46L_47F_49E_50I_52G_53F_54R_55C_67L_, Q9UKT9 (peptide)
chain: LFCEICGFRCTQKGNLLRHIKL
B9: 46L_47K_49E_50I_52G_53F_54R_55C_67L_, Q9UKT9 (peptide)
chain: LKCEICGFRCTQKGNLLRHIKL
B10: 46L_47Y_49E_50I_52G_53F_54I_55C_67L_, Q9UKT9 (peptide)
chain: LYCEICGFICTQKGNLLRHIKL
B11: 46L_47C_49E_50I_52G_53F_54M_55C_67L_, Q9UKT9 (peptide)
chain: LCCEICGFMCTQKGNLLRHIKL
B12: 46L_47Y_49E_50I_52G_53F_54M_55C_67L_, Q9UKT9 (peptide)
chain: LYCEICGFMCTQKGNLLRHIKL
B13: 46L_47L_49E_50I_52G_53F_54R_55C_67L_, Q9UKT9 (peptide)
chain: LLCEICGFRCTQKGNLLRHIKL
B14: 46L_47A_49E_50I_52G_53F_54I_55C_67L_, Q9UKT9 (peptide)
chain: LACEICGFICTQKGNLLRHIKL
B15: 46L_47I_49E_50I_52G_53F_54R_55C_67L_, Q9UKT9 (peptide)
chain: LICEICGFRCTQKGNLLRHIKL
B16: 46L_47A_49E_50I_52G_53F_54M_55C_67L_, Q9UKT9 (peptide)
chain: LACEICGFMCTQKGNLLRHIKL
B17: 46L_47C_49E_50I_52G_53F_54I_55C_67L_, Q9UKT9 (peptide)
chain: LCCEICGFICTQKGNLLRHIKL
B18: 46L_47E_49E_50I_52G_53F_54R_55C_67L_, Q9UKT9 (peptide)
chain: LECEICGFRCTQKGNLLRHIKL
B19: 46L_47Q_49E_50I_52G_53F_54R_55C_67L_, Q9UKT9 (peptide)
chain: LQCEICGFRCTQKGNLLRHIKL
B20: 46F_47I_49D_50I_52G_53A_54T_55F_67L_, Q9UKT9 (peptide)
chain: FICDICGATFTQKGNLLRHIKL
B21: 46F_47K_49E_50Q_52G_53A_54P_55F_67L_, Q9UKT9 (peptide)
chain: FKCEQCGAPFTQKGNLLRHIKL
B22: 46F_47V_49N_50I_52G_53A_54C_55F_67L_, Q9UKT9 (peptide)
chain: FVCNICGACFTQKGNLLRHIKL
B23: 46F_47F_49N_50Q_52G_53R_54T_55F_67L_, Q9UKT9 (peptide)
chain: FFCNQCGRTFTQKGNLLRHIKL
B24: 46F_47C_49S_50V_52G_53H_54K_55F_67L_, Q9UKT9 (peptide)
chain: FCCSVCGHKFTQKGNLLRHIKL
B25: 46F_47W_49E_50I_52G_53H_54I_55F_67L_, Q9UKT9 (peptide)
chain: FWCEICGHIFTQKGNLLRHIKL
B26: 46F_47I_49E_50I_52G_53R_54I_55F_67L_, Q9UKT9 (peptide)
chain: FICEICGRIFTQKGNLLRHIKL
B27: 46F_47L_49E_50I_52G_53R_54A_55F_67L_, Q9UKT9 (peptide)
chain: FLCEICGRAFTQKGNLLRHIKL
B28: 46L_47R_49E_50I_52G_53F_54I_55C_67L_, Q9UKT9 (peptide)
chain: LRCEICGFICTQKGNLLRHIKL

Biological target: T1, CRBN, Q96SW2
Experiment: log2 fold change of degron read counts, EGFP-low vs EGFP+ sorted cells (limma voom), compound-induced degradation; higher = more compound-induced degradation of the degron-EGFP fusion; degrons are variants of IKZF1/3 zinc finger 2; compound dose not given here
Details: Jurkat, 18 h
[1] = compound: compound 19 (5-tert-butyl-thalidomide)
[2] = compound: compound 22 (5-morpholino-thalidomide)
[3] = compound: compound 33 (diphenyl IMiD analogue)
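Note: pooled lentiviral library of zinc finger degron-EGFP fusions in mCherry-positive Jurkat cells, FACS-sorted after compound exposure, with degron abundance counted by next-generation sequencing.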

Sequence | log2 fold change of degron read counts [1] | log2 fold change of degron read counts [2] | log2 fold change of degron read counts [3] | log2 fold change of degron read counts (compound: thalidomide)
B1 | -1.9 | -1.68 | -1.17 | -2.37
B2 | -1.96 | -2.11 | -1.99 | -2.07
B3 | -3.07 | -2.83 | -2.91 | -1.81
B4 | -1.58 | -1.99 | -2.03 | -1.65
B5 | -2.19 | -2.03 | 0.228 | -1.08
B6 | -1.95 | -1.67 | -1.11 | -0.883
B7 | -1.07 | -1.32 | 0.513 | -0.516
B8 | 3.71 | 3.64 | 1.36 | 2.31
B9 | -1.07 | -2.46 | -2.5 | -0.336
B10 | 2.99 | 3.26 | 2.2 | 0.746
B11 | 1.12 | 1.14 | 1.45 | 1.31
B12 | 3.38 | 3.27 | 2.53 | 1.05
B13 | 0.785 | -1.31 | 0.385 | 2.48
B14 | 1.83 | 0.461 | -0.53 | -0.408
B15 | 1.24 | 2.26 | 1.57 | 3.01
B16 | 2.65 | 1.33 | 0.0952 | 0.132
B17 | 0.819 | 0.557 | 1.54 | 1.05
B18 | 0.728 | -0.831 | 2.02 | 3.15
B19 | 1.29 | 1.55 | 1.26 | 3.58
B20 | -1.39 | 0.332 | 0.735 | -0.113
B21 | -1.28 | -2.18 | -2.55 | -1.19
B22 | -1.18 | 0.539 | 1.63 | 1.37
B23 | -2.31 | -2.17 | -2.54 | -2.59
B24 | -2 | -2.26 | -2.77 | -2.04
B25 | -0.453 | -0.795 | -0.246 | -0.951
B26 | -1.03 | -1.63 | 0.139 | -0.162
B27 | -1.9 | -2.56 | -1.36 | -1.22
B28 | -0.547 | -1.4 | 0.271 | 0.795
